These results are taken from PubChem BioAssay (EPA / NIEHS).

Records with an inconclusive call do not appear. The source made the active and inactive calls. The calls were made as follows: active = hit-call score of the fitted dose curve at least 0.9, where 1 is the maximum; inconclusive = response in the unintended direction; inactive = score below 0.9.

A short description of assay [1]: TOX21_p53_BLA_p2_viability: Viability Assessment in the Tox21 HCT-116 p53 Agonism Beta-lactamase Assay, Phase 2 (AID 2283591).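 Also: compound exposure lasted 16 h at 37 °C; actives lower the ATP signal meaning cytotoxicity.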 A digest of the protocol:
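HCT-116 p53-bla cells (4000/well) rested 5 h at 37C, then received compounds in DMSO (217-fold dilution) for 16 h at 37C, 5% CO2. After the CCF4 read, CellTiter-Glo was added; ATP luminescence was read after 30 min at room temperature.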

Assay [2] addresses Cellular tumor antigen p53 (Homo sapiens) (UniProt P04637). The assay can be described thus: TOX21_p53_BLA_p2_ratio: Tox21 HCT-116 p53 Agonism Beta-lactamase Assay, Ratio, Phase 2 (AID 2283592). A digest of the protocol:
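Cleaved-to-uncleaved substrate ratio (460 vs 530 nm) measured in HCT116 cells with an inducible beta-lactamase reporter linked to p53 activity. Compounds incubated 16 h at 37C before 2 h room-temperature CCF4-AM loading.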

Assay [3] can be described thus: TOX21_p53_BLA_p3_viability: Viability Assessment in the Tox21 HCT-116 p53 Agonism Beta-lactamase Assay, Phase 3 (AID 2283593).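 Also: cells exposed to compound for 16 h before reading.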 A digest of the protocol: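 HCT-116 cells (4000/well) rested 5 h at 37C, then got DMSO compounds by pin tool (217-fold dilution) for 16 h at 37C, 5% CO2. After the bla read, CellTiter-Glo was added and luminescence read at 30 min, room temperature.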

Assay [4] addresses Cellular tumor antigen p53 (Homo sapiens) (UniProt P04637). As to the kind of experiment: TOX21_p53_BLA_p3_ratio: Tox21 HCT-116 p53 Agonism Beta-lactamase Assay, Ratio, Phase 3 (AID 2283596). A digest of the protocol: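 Cells were seeded at 4000/well, rested 5 h at 37C, then dosed with DMSO compound solutions (217-fold dilution) for 16 h. CCF4-AM substrate was loaded for 2 h at room temperature, and the 460/530 nm emission ratio was fitted for gain of signal versus DMSO.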

A short description of assay [5]: TOX21_p53_BLA_p4_viability: Viability Assessment in the Tox21 HCT-116 p53 Agonism Beta-lactamase Assay, Phase 4 (AID 2283597).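 Also: hits lower the luminescence signal meaning cytotoxicity.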 A digest of the protocol: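 Viability is taken as cellular ATP: after 16 h compound exposure of HCT116 cells and a 2 h room-temperature CCF4-AM substrate step, CellTiter-Glo reagent is added and luminescence is measured 30 min later.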
Assay [6] has as its target Cellular tumor antigen p53 (Homo sapiens) (UniProt P04637). As to the kind of experiment: TOX21_p53_BLA_p5_ratio: Tox21 HCT-116 p53 Agonism Beta-lactamase Assay, Ratio, Phase 5 (AID 2283599). A digest of the protocol:
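HCT-116 cells carrying a p53-inducible beta-lactamase reporter were seeded at 4000 cells/well and dosed after 5 h with compound in DMSO (217-fold dilution). After 16 h at 37C, CCF4-AM substrate was added for 2 h, and the 460/530 nm emission ratio was scored as gain-of-signal versus DMSO.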

A short description of assay [7]: TOX21_p53_BLA_p5_viability: Viability Assessment in the Tox21 HCT-116 p53 Agonism Beta-lactamase Assay, Phase 5 (AID 2283600). Summed up:
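Viability is taken from cellular ATP content, measured by luciferase luminescence in the same wells after the beta-lactamase ratio read. Cells are seeded at 4000 per well and exposed to DMSO-dissolved compounds, diluted 217-fold, for 16 h.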

Assay [8] has as its target Cellular tumor antigen p53 (Homo sapiens) (UniProt P04637). The assay can be described thus: TOX21_p53_BLA_p4_ratio: Tox21 HCT-116 p53 Agonism Beta-lactamase Assay, Ratio, Phase 4 (AID 2283601). A digest of the protocol: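 HCT116 cells carrying an inducible beta-lactamase reporter were plated at 4000 cells/well, rested 5 h, then exposed to compounds in DMSO (217-fold dilution) for 16 h at 37C. CCF4-AM substrate was loaded 2 h at room temperature; 460/530 nm emission ratio scored gain-of-signal versus DMSO.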

Sequence of Cellular tumor antigen p53 (Homo sapiens) (P04637 whole entry, looked up): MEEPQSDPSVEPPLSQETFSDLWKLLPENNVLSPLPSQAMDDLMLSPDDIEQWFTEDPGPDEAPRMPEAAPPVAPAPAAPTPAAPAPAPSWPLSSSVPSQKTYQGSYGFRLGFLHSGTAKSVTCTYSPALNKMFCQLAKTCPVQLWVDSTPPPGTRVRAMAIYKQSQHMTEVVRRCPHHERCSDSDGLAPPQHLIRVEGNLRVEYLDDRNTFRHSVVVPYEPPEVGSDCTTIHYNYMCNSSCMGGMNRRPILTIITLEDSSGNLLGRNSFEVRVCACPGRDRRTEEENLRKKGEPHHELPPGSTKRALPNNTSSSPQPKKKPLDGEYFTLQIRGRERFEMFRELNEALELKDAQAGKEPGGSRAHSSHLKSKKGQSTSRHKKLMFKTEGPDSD

Consider `Cc1nnc(NS(=O)(=O)c2ccc(N)cc2)s1`, for which the call in assay [1], in assay [2], in assay [3], in assay [4], in assay [5] and in assay [6] was inactive. The result in assay [7] and in assay [8] was inactive.

Take `CC(C)(C)C(=O)O`: the molecule was classed as inactive in assay [1], in assay [2], in assay [3], in assay [4], in assay [5] and in assay [6]. Also, the outcome in assay [7] and in assay [8] was inactive.

`CCCOc1ccc(C(=O)OCCN(CC)CC)cc1N`: the molecule was called inactive in assay [1], in assay [2], in assay [3], in assay [4], in assay [5] and in assay [6]. Also, the outcome in assay [7] and in assay [8] was inactive.

As usually defined, the AC50 is the concentration giving half of the maximal activity seen. Regarding `O=C(O)c1cc(N=Nc2ccc([N+](=O)[O-])cc2)ccc1O`, the figures for the AC50 in assay [1], in assay [3] and in assay [5] were 84.1 µM (active), 45.4 µM (active) and 29.6 µM (active), respectively. Moreover, the outcome in assay [2], in assay [4], in assay [6], in assay [7] and in assay [8] was inactive.

Consider `CCC(CC)(CC(=O)Nc1cccc(/C=C/c2nc(C3CCC3)cs2)c1)C(=O)O`, for which the result in assay [1], in assay [2], in assay [3], in assay [4], in assay [5] and in assay [6] was inactive. In addition, the result in assay [7] and in assay [8] was inactive.

Take `O=C(c1cc2ccccc2o1)N1CCN(Cc2ccccc2)CC1`: the molecule was classed as inactive in assay [1], in assay [2], in assay [3], in assay [4], in assay [5] and in assay [6]. Besides, the molecule was called inactive in assay [7] and in assay [8].

For the molecule `CCCCCCCCCOC(=O)c1ccc(O)cc1`, the AC50 in assay [1] was 53.3 µM (active); in assay [2] it was 80.5 µM (active); in assay [5] it was 23 µM (active); in assay [8] it was 39.3 µM (active). For the same molecule, the molecule was classed as inactive in assay [3], in assay [4], in assay [6] and in assay [7].

As to `Cc1cc(-c2ccc(N=Nc3cc(S(=O)(=O)O)c4ccccc4c3N)c(C)c2)ccc1N=Nc1cc(S(=O)(=O)O)c2ccccc2c1N`, the outcome in assay [1], in assay [3], in assay [5], in assay [6], in assay [7] and in assay [8] was inactive. Moreover, the figures for the AC50 in assay [2] and in assay [4] were 6.5 µM (active) and 12.6 µM (active), respectively.

For the molecule `CCCCCC[C@@H](CCC)C(=O)O`, the molecule was called inactive in assay [1], in assay [2], in assay [3], in assay [4], in assay [5] and in assay [6]. Further, the result in assay [7] and in assay [8] was inactive.

For `CC1(C)S[C@@H]2[C@H](NC(=O)C(C(=O)O)c3ccccc3)C(=O)N2[C@H]1C(=O)O` (stereo partly drawn), the molecule was classed as inactive in assay [1], in assay [2], in assay [3], in assay [4], in assay [5] and in assay [6]. Also, the result in assay [7] and in assay [8] was inactive.

Turning to `CCOc1cc(-c2nccc3cc(OC)c(OC)cc23)cc(OCC)c1OCC`, the result in assay [1], in assay [2], in assay [3], in assay [4], in assay [5] and in assay [6] was inactive. The call in assay [7] and in assay [8] was inactive.

`CC(C)(C)CC(C)(C)c1ccccc1O`: the AC50 was 74.6 µM (active) in assay [1]; 75.3 µM (active) in assay [2]; 68.9 µM (active) in assay [3]; 77.8 µM (active) in assay [4]; 65.9 µM (active) in assay [5]; 81.5 µM (active) in assay [6]. In addition, the AC50 in assay [7] is 68 µM (active); in assay [8], 81.7 µM (active).

For the molecule `CC1=C2[C@H](/C=C(\C)C(=O)O)CC[C@@H](C)[C@H]2CC1`, the molecule was called inactive in assay [1], in assay [2], in assay [3], in assay [4], in assay [5] and in assay [6]. Besides, the call in assay [7] and in assay [8] was inactive.

Consider `COc1cccc2c1[C@@H]1CN(CCCCn3c(=O)[nH]c4c(sc5ncc(-c6ccccc6)nc54)c3=O)C[C@@H]1CO2`, for which the AC50 in assay [1] is 39.8 µM (active); in assay [5] it was 43.3 µM (active). Moreover, the outcome in assay [2], in assay [3], in assay [4], in assay [6], in assay [7] and in assay [8] was inactive.

`C[N+]1(CC2COC(c3ccccc3)(C3CCCCC3)O2)CCCCC1` (stereo not drawn): the molecule was classed as inactive in assay [1], in assay [2], in assay [3], in assay [4], in assay [5] and in assay [6]. The molecule was classed as inactive in assay [7] and in assay [8].

For `O=CC=C(c1ccccc1)c1ccccc1`, the molecule was classed as inactive in assay [1], in assay [4], in assay [6], in assay [7] and in assay [8]. For the same molecule, the figures for the AC50 in assay [2], in assay [3] and in assay [5] were 46.4 µM (active), 47.3 µM (active) and 29.8 µM (active), respectively.

In the case of `Cc1ccc2nc(N)[nH]c(=O)c2c1Sc1ccncc1`, the outcome in assay [1], in assay [5], in assay [6], in assay [7] and in assay [8] was inactive. For the same molecule, the AC50 was 2.17 µM (active) in assay [2], 3.66 µM (active) in assay [3] and 3.22 µM (active) in assay [4].

Consider `CCC(=O)O[C@]1(C(=O)CCl)[C@@H](C)C[C@H]2[C@@H]3C[C@H](F)C4=CC(=O)C=C[C@]4(C)[C@@]3(F)[C@@H](O)C[C@@]21C`, for which the outcome in assay [1], in assay [2], in assay [3], in assay [4], in assay [5] and in assay [6] was inactive. The outcome in assay [7] and in assay [8] was inactive.

As for `CC1(COc2ccc(CC3SC(=O)NC3=O)cc2)CCCCC1` (stereo not drawn), the AC50 in assay [1] is 28.8 µM (active); in assay [2], 36.7 µM (active); in assay [3], 35.1 µM (active); in assay [4], 27.1 µM (active); in assay [5], 18.6 µM (active); in assay [6], 27.6 µM (active). In addition, the AC50 in assay [7] is 21.6 µM (active); in assay [8] it was 34.7 µM (active).

As for `CN(C)[C@@H]1C(=O)C(C(=O)NCN2CCCC2)=C(O)[C@@]2(O)C(=O)C3=C(O)c4c(O)cccc4[C@@](C)(O)C3C[C@@H]12` (stereo partly drawn), the call in assay [1], in assay [2], in assay [3], in assay [4], in assay [5] and in assay [6] was inactive. The molecule was classed as inactive in assay [7] and in assay [8].

Turning to `N[C@H](C(=O)O)[C@@H]1CC(Cl)=NO1`, the AC50 is 15.8 µM (active) in assay [1]; 5.51 µM (active) in assay [2]; 9.5 µM (active) in assay [3]; 5.91 µM (active) in assay [4]; 13.7 µM (active) in assay [5]; 5.35 µM (active) in assay [6]. The AC50 in assay [7] is 11.4 µM (active); in assay [8], 5.46 µM (active).
